Compounds with a hit are over-represented: about 2.7% of the library has one in this group of screens.
KKLEB tox – counter-screen for CF NF-kB inhibitors: cytotoxicity. AID 602141. activity change (cytotoxicity), % at 5 µM. KKLEB CF airway cells viability, ATPlite luminescence, overnight; active compounds read low; cells stimulated with P. aeruginosa culture filtrate. actives 0.36% (n = 360,000);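 active = corrected activity change at or below -50% at 5 µM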
Peg3 prom inh – inhibitors of Peg3 promoter. HeLa PEG-Prom luciferase reporter, luminescence, overnight. inhibition, % at 20 µM. actives 1.7% (n = 360,000);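 active = inhibition of at least 50% at 20 µM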
HIF-2a inh – HIF-2a inhibition. 786-0 RCC cells HIF-2a reporter, luciferase luminescence, overnight. inhibition, % at 18.8 µM. actives 0.72% (n = 360,000);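 active = inhibition of the luminescence signal of 40% or more relative to plate controls, in a single-dose primary screen at 18.75 µM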
Shn3 inh set2 – reduces Shn3 3'UTR luciferase signal in osteoblasts | actives 0.52% (n = 360,000) | Clone20 osteoblast Shn3 3'UTR firefly luciferase, 24 h | inhibition, % at 12.5 µM;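 active = mean inhibition of at least 75% with every replicate also reaching 75%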
CF NFkB block – blocks PAF-induced NF-kB reporter in cystic fibrosis cells | actives 0.86% (n = 360,000) | AID 588850 | KKLEB NF-kB-GFP reporter, GFP fluorescence overnight | inhibition, % at 5 µM;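 active = at least 50% inhibition at 5 µM, scaled per plate between neutral and stimulator controls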;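 also: PAF is a Pseudomonas aeruginosa culture filtrate used as stimulus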
TRPM1 prom inh – inhibitors of MITF-driven TRPM1 promoter in melanoma cells | SK-MEL-5 TRPM1 promoter luciferase, 24 h | inhibition, % at 12.5 µM | actives 0.83% (n = 330,000) | AID 488899;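 active = mean inhibition across replicates of 60% or more, whatever share of single replicates reaches that level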
Large screens that a line does not name were inactive; ! = not confirmed by another sample.

CCCOc1ccc(F)cc1-c1cc(C(=O)NCc2ccco2)[nH]n1	none (no result: TRPM1 prom inh)
NC(Cc1ccc(Cl)cc1)c1csc(NC(=O)Nc2ccccc2-c2ccccc2)n1 (configuration not stated)	Peg3 prom inh 90 (no result: TRPM1 prom inh)
Cc1noc(C)c1NC(=O)N(C)C[C@H]1Oc2ccc(NC(=O)c3ccncc3)cc2C(=O)N([C@H](C)CO)C[C@@H]1C	none
Cc1cccc(N2CCN(C(=S)Nc3ccc4nc(N5CCN(C)CC5)cc(C)c4c3)CC2C)c1 (configuration not stated)	Peg3 prom inh 76
CCOC(=O)N1C(=O)[C@@](CC)(c2ccccc2)N1C(=O)OCC	TRPM1 prom inh 74.8
CN1CCN(CCCNC(=O)CCN2C(=O)COc3ccccc32)CC1	none
CC1CCCCN1CC(O)COCc1ccccc1 (configuration not stated)	none
O=C(OCC(=O)N1CCCCCC1)c1cc(S(=O)(=O)N2CCOCC2)ccc1F	none (no result: TRPM1 prom inh)
Cc1ccc(N=c2ssnc2Cl)cc1	Shn3 inh set2 87.7
O=C(O)c1ccc(N=NNc2cccc([N+](=O)[O-])c2)cc1	none
COc1ccc2ccccc2c1/C=N/NC(=O)c1nnn(-c2nonc2N)c1C(C)C	none
CCOc1cc2c(cc1/C=C1/NC(=O)N(CC(=O)OC)C1=O)OCO2	none
C#CCOCCOCCOCCNc1nc(N2CCN(C(=O)CCCCCCCCCCNC(=O)[C@@H](CCC(=O)O)n3cc(CCCCCN)nn3)CC2)nc(N2CCN(C(=O)CCCCCCCCCCNC(=O)[C@H]([C@@H](C)CC)n3cc(CCCCCN)nn3)CC2)n1	none
c1ccc2c(c1)CCN(c1nc3cc4c(cc3s1)OCCO4)C2	KKLEB tox -52, HIF-2a inh 47
CC(=O)N(C(C)=O)c1ncc2c([nH]c3ccccc32)c1C#N	CF NFkB block 90
CC1CCCCC1NC(=O)CCS(=O)(=O)c1ccc(Cl)cc1 (configuration not stated)	none
COc1ccc(C)cc1NS(=O)(=O)c1ccc(NC(=O)CN(c2cc([N+](=O)[O-])ccc2C)S(C)(=O)=O)cc1	Peg3 prom inh 63.5
Cn1c(=O)n(CCc2ccccc2)c(=O)c2c1nc1n2CCCN1CCc1ccccc1	Peg3 prom inh 69
CCOC(=O)c1c(CSc2ccc(CC)cc2)oc2ccc(O)c(CN(C)C)c12	Peg3 prom inh 98, Shn3 inh set2 90
N#CC1C=Cc2c(ccc3ccccc23)N1C(=O)c1ccccc1 (configuration not stated)	TRPM1 prom inh 65.2
COC(=O)C1=C(C)N(Cc2ccccc2)C(=NCc2ccco2)N[C@H]1c1cccc(F)c1	none
CC(=O)OCC(=O)C1CCC2C3CCC4=CC(=O)C=CC4(C)C3CCC12C (configuration not stated)	none
Cc1sc2ncnc(N3CCC(C(=O)Nc4ccccc4C(C)(C)C)CC3)c2c1C	CF NFkB block 68
COc1ccccc1C(=O)NCCC(=O)NCCC12CC3CC(CC(C3)C1)C2	none
CNC(=O)c1ccsc1NC(=O)c1ccc(S(=O)(=O)N2CCCc3ccccc32)cc1	Peg3 prom inh 55 (no result: TRPM1 prom inh)
CCOC(=O)c1cc([N+](=O)[O-])sc1NC(=O)c1ccc(S(=O)(=O)N2CC3(C)CC2CC(C)(C)C3)cc1 (configuration not stated)	TRPM1 prom inh 75.5
CCN(C[C@H]1N[C@@](CC)(C(=O)OC)[C@H]2C(=O)N(Cc3ccccc3)C(=O)[C@@H]12)C(=O)c1ccc(C(C)(C)C)cc1	KKLEB tox -58.5, Peg3 prom inh 61.9, CF NFkB block 85.4
CCn1c(/C=C/N(C)c2ccccc2)[n+](CC)c2ccc(Cl)cc21	TRPM1 prom inh 65
Cn1cnc([N+](=O)[O-])c1S(=O)(=O)c1ccc(Cl)cc1	Peg3 prom inh 104.2
CC(=O)c1ccc(N=Nc2ccc(C)cc2)cc1	none
O=C1OCCC1Sc1nnc(-c2ccc(Br)cc2)o1 (configuration not stated)	HIF-2a inh 47
CCCCN(CC)S(=O)(=O)c1ccc(C(=O)N(CCCN(C)C)c2nc3cc(C)cc(C)c3s2)cc1	Peg3 prom inh 103, TRPM1 prom inh 79
Cc1c(CCC(=O)NCCCC(=O)O)c(=O)oc2cc3oc4c(c3cc12)CCCC4	HIF-2a inh 71.9
Cc1ccc(-c2nnn(CC(=O)N3CCCCC3)n2)cc1	none
COc1ccccc1CNc1nc(Nc2cccc(-c3cnco3)c2)c2sccc2n1	Peg3 prom inh 91.4 (no result: TRPM1 prom inh)
COc1ccc(NC(=O)CCS(=O)(=O)c2ccc(Cl)cc2)cc1	none
Cc1c(CCOC(=O)C2C3CC4CC(C3)CC2C4)sc[n+]1CC(=O)c1ccc(Br)cc1 (configuration not stated)	Peg3 prom inh 101, TRPM1 prom inh 95!
CN(C(=O)COC(=O)c1cc([N+](=O)[O-])ccc1Cl)c1ccccc1	none
O=C(Cc1csc(Nc2nc(=S)[nH]c3ccccc23)n1)NCc1cccc(Cl)c1	none
CC(C)N1C(=O)/C(=C\c2nc3ccccc3c(=O)[nH]2)c2ccccc21	Peg3 prom inh 61.2
O=C(NCCc1ccc(Cl)cc1)C1CCC(CNc2nc(=S)[nH]c3ccccc23)CC1 (configuration not stated)	TRPM1 prom inh 76
COc1ccc(C2NCCc3c2[nH]c2ccccc32)cc1CSc1nc2ccccc2s1 (configuration not stated)	Peg3 prom inh 92
O=C(Cc1ccccc1)N/N=C/c1cc(Br)cc(Cl)c1O	Peg3 prom inh 53.4
CCCC(c1nnnn1Cc1ccc(OC)cc1)N1CCN(c2ccccc2)CC1 (configuration not stated)	Shn3 inh set2 89
CCCn1c(SC(C)C(=O)N2CCOCC2)nc2ccc(Br)cc2c1=O (configuration not stated)	none
O=C(Nc1ccc([N+](=O)[O-])cc1)Nc1ccc(N2CCOCC2)c2nonc12	Peg3 prom inh 62.2
CN(C)C(=O)c1ccc2c(c1[N+](=O)[O-])C(=O)c1ccccc1C2=O	none
CCOC(=O)c1c(C)n(-c2ccc(F)cc2)c2ccc(O)cc12	none
Cc1cc(C)n(-c2nc(NCCCN(C)C)c3c4c(sc3n2)CCCC4)n1	none (no result: TRPM1 prom inh)
Cc1nsc2nc3c(F)c(F)c(F)c(F)c3cc12	none
CCn1c2ccccc2c2cc(CNCc3ccc(OC)cc3OC)ccc21	Peg3 prom inh 114
COc1ccccc1NC(=O)C1CCCN(S(=O)(=O)c2ccc3c(c2)CC(C)N3C(C)=O)C1 (configuration not stated)	none
NC(CO)c1csc(NC(=O)Nc2ccccc2Cc2ccccc2)n1 (configuration not stated)	none (no result: TRPM1 prom inh)
COc1cc(/C=N/NC(=O)c2cccc([N+](=O)[O-])c2)ccc1OCc1ccccc1	none
